Test results as given in PubChem BioAssay.
Values joined by “and” are separate entries in the source; they are usually repeats but may differ in a detail not shown here. Identical values can stand only once. Results filed as inconclusive are left out. A structure can be active in one record and inactive in another. Active and inactive are the calls of the source.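 How the source made its calls, unless noted: active means normalized viability below 100% at a tested concentration; inactive means the rest.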

What was measured:
[1] = Wnt pathway potentiators raising nuclear beta-catenin – imaging, WNT3A-conditioned medium, mouse C2C12, NPC library, primary screen (AID 1117326; in the data active means nuclear beta-catenin stimulation mostly above about 4.2%, no sharp cut-off; inactive means mostly below about 10%); settings: stronger effect = higher value
[2] = stimulators of insulin release from INS-1E, primary screen, cell-based, 5 mM glucose, NPC library (AID 1117329;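 active means compound raises insulin release from rat beta cells at 5 mM glucose, no numeric limit stated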); settings: rat INS-1E insulin secretion, at 10 µM, stronger effect = higher value
[3] = growth inhibition of GSK3B-pretreated HCT116 cells – cell-based, CellTiter-Glo, 0.2 to 20 µM (AID 1117336;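 active means compounds lowering colon cancer cell viability after pretreatment blocking the GSK3B kinase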); settings: HCT116 viability after GSK3B inhibitor, at 20 µM, stronger effect = higher value
[4] = inhibition of endothelial tube formation, primary screen, imaging, VEGF stimulated, CD31 staining, tube area, NPC library (AID 1117340;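 active means compound that reduces growth-factor-driven endothelial tube area in a mixed cell culture, no cutoff stated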); settings: VEGF-stimulated ADSC/ECFC co-culture, at 10 µM, stronger effect = higher value
[5] = GLP1 release stimulators, primary, NCI-H716, NPC library (AID 1117341;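 active means compound raises GLP1 secretion from the human gut endocrine cells, with no numeric limit stated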); settings: NCI-H716 cells, at 10 µM, stronger effect = higher value
[6] = HCT116 colon cancer cell growth inhibition, primary screen, CellTiter-Glo luminescence, NPC library (AID 1117342;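 active means compounds that lower survival of HCT116 colon cancer cells in the luminescence readout, no numeric limit stated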); settings: at 20 µM (top of the series)
[7] = reduced SW480 viability measured with CellTiter-Glo, NPC library, primary (AID 1117343;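 active means compounds that lower viability of the colon cancer cells in the luminescence readout, with no numeric limit stated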); settings: CellTiter-Glo luminescence; at 20 µM (top of the series) unless noted
[8] = NPC library primary testing for decreased DLD-1 cell viability via CellTiter-Glo (AID 1117346;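 active means compounds that lower survival of DLD-1 colon cancer cells in the luminescence readout, no cutoff given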); settings: DLD-1 viability, CellTiter-Glo luminescence; at 20 µM (top of the series)
[9] = tested on: Aerobactin synthetase IucA (Klebsiella pneumoniae); test: inhibition of K. pneumoniae IucA enzyme – biochemical, Tocris library, absorbance (AID 1345561; call rule not given here;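 further: 100% = enzyme without compound and 0% = no enzyme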); settings: purified IucA enzyme assay, absorbance (OD) read-out; stronger effect = lower value;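 tested at 8 µM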
[10] = viability loss with induced miR-34 in A549 – imaging, A549 dox-inducible miR-34, nuclei and caspase counts, primary screen (AID 1347080;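 active means compounds whose cell count with miR-34 switched on is under 0.7 times the count with it off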); settings: A549 miR-34 inducible, Hoechst nuclei count, 48 h
[11] = galactose survival enhancers in mitochondrial complex I cybrids – cell-based, galactose medium, ATP luminescence, primary screen (AID 1645843;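 active means z-score of at least 1.8 in each of two replicates, scored against plate mean and spread of sample wells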;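 further: positive z means more ATP and so rescue of galactose-driven cybrid death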); settings: complex I mutant cybrid cells, 72 h, stronger effect = higher value
[12] = P. berghei load reduction in hepatocytes – cell-based, HepG2, luciferase luminescence, HepG2 viability, primary screen (AID 624349; in the data active means parasite load remaining mostly below about 12%, no sharp cut-off; inactive means mostly above about 10%;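 further: 100% = mean of DMSO negative control wells on the same plate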); settings: P. berghei liver stage in HepG2, luciferase luminescence, concentration not given here; parasite load remaining: stronger effect = lower value; viability: measured here: HepG2 viability without parasites
[13] = viability loss in pontine glioma line – cell-based, SU-DIPG-XVII, MIPE5.0, CellTiter-Glo, qHTS, dose response (AID 1347060; cut-off not given, nearly all actives have AC50 up to about 26 µM;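 further: cells exposed to compound for 48 hours before viability readout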); settings: CellTiter-Glo ATP luminescence
[14] = viability loss in pontine glioma line – cell-based, SU-DIPG-XIII, MIPE4.0, CellTiter-Glo, qHTS, dose response (AID 1347061; cut-off not given, nearly all actives have AC50 up to about 37 µM;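 further: cells exposed to compound for 48 hours before readout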); settings: CellTiter-Glo ATP luminescence
[15] = viability loss in pontine glioma line – cell-based, SU-DIPG-IV, MIPE4.0, CellTiter-Glo, qHTS, dose response (AID 1347063; cut-off not given, nearly all actives have AC50 up to about 30 µM;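 further: compound exposure lasted 48 hours before the viability readout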); settings: CellTiter-Glo ATP luminescence
[16] = MELAS cybrid and Rieske KO viability enhancers – cell-based, MELAS cybrids, Rieske KO mouse fibroblasts, CellTiter-Glo, primary screen (AID 1508586;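 active means mean z-score across replicates of 1.96 or higher in either the MELAS or the Rieske mutant cell line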;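 further: z relative to plate mean and SD of compound and empty wells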); settings: low glucose
[17] = drug combination growth inhibition, ovarian cancer – cell-based, oncology-focused library, rucaparib conditional, profiling panel (AID 1508598); settings: patient-derived ovarian cancer cells, CellTiter-Glo viability, 144 h, stronger effect = lower value
[18] = stronger effect = lower value, cell number ratio, induced over uninduced
[19] = measured here: relative caspase fold change +Dox/-Dox
[20] = measured here: total cells with miR-34 induction, stronger effect = lower value
[21] = measured here: total cells without miR-34 induction

OCC(CO)N[C@H]1C[C@](O)(CO)[C@@H](O)[C@H](O)[C@H]1O
inactive: nuclear beta-catenin stimulation ([1]; at 10 µM) 3.1% | insulin secretion stimulation [2] -1.5% | viability decrease [3] -12.8% | tube area decrease [4] 7.6% | GLP1 secretion stimulation [5] 1.9% | inhibition of viability [6] 5.5% | viability decrease (inhibition) [7] 27.3% | viability decrease (inhibition) [8] 1.55% | remaining activity [9] 123% | fold change [10, 18] 0.876 | z-score [11] 0.245
10200: cell count [10, 21]
8920: cell count [10, 20]
1.87: fold change [10, 19]
5.1%: nuclear beta-catenin stimulation ([1]; stimulation, at 2 µM)

O=C(O)Cc1ccc(OCCNC[C@H](O)c2ccccc2)cc1
10000: cell count [10, 21]
-5%: nuclear beta-catenin stimulation ([1]; stimulation, at 2 µM)
inactive: nuclear beta-catenin stimulation ([1]; at 10 µM) 23.3% | insulin secretion stimulation [2] 0.6% | viability decrease [3] -5.3% | tube area decrease [4] -9.4% | GLP1 secretion stimulation [5] -0.5% | inhibition of viability [6] -1.1% | viability decrease (inhibition) [7] 8.4% | viability decrease (inhibition) [8] 19.5% | remaining activity [9] 103% | fold change [10, 18] 0.89 | z-score [11] 0.015
2.1: fold change [10, 19]
8910: cell count [10, 20]

CS(=O)(=O)CCNCc1ccc(-c2ccc3ncnc(Nc4ccc(OCc5cccc(F)c5)c(Cl)c4)c3c2)o1
3040 and 7890: cell count [10, 20]
-0.2%: nuclear beta-catenin stimulation ([1]; stimulation, at 2 µM)
inactive: parasite load remaining [12] 44.4% | nuclear beta-catenin stimulation ([1]; at 10 µM) 31.2% | insulin secretion stimulation [2] 1.35% | GLP1 secretion stimulation [5] 2.8% | fold change [10, 18] 0.964 and 0.914 | viability ([17]; at 0.000305 µM, OCI-C5x cells, with rucaparib 10 µM, 100% = cells with rucaparib alone) 113% and 103% | viability ([17]; at 0.000305 µM, OCI-C5x cells, without rucaparib) 123% and 111% | viability ([17]; at 0.00122 µM, OCI-C5x cells, with rucaparib 10 µM, 100% = cells with rucaparib alone) 107% and 123% | viability ([17]; at 0.00122 µM, OCI-C5x cells, without rucaparib) 123% and 115% | viability ([17]; at 0.00122 µM, OCI-P5x cells, without rucaparib) 104% and 107% | viability ([17]; at 0.00488 µM, OCI-C5x cells, with rucaparib 10 µM, 100% = cells with rucaparib alone) 111% and 106% | viability ([17]; at 0.00488 µM, OCI-C5x cells, without rucaparib) 131% and 122% | viability ([17]; at 0.00488 µM, OCI-P5x cells, without rucaparib) 105% and 108% | viability ([17]; at 0.0195 µM, OCI-C5x cells, with rucaparib 10 µM, 100% = cells with rucaparib alone) 109% and 107% | viability ([17]; at 0.0195 µM, OCI-C5x cells, without rucaparib) 128% and 109% | viability ([17]; at 0.0195 µM, OCI-P5x cells, without rucaparib) 105% and 111% | viability ([17]; at 0.0781 µM, OCI-C5x cells, with rucaparib 10 µM, 100% = cells with rucaparib alone) 113% and 110% | viability ([17]; at 0.0781 µM, OCI-C5x cells, without rucaparib) 126% and 113% | viability ([17]; at 0.0781 µM, OCI-P5x cells, with rucaparib 20 µM, 100% = cells with rucaparib alone) 103% and 104% | viability ([17]; at 0.0781 µM, OCI-P5x cells, without rucaparib) 111% | viability ([17]; at 0.313 µM, OCI-C5x cells, with rucaparib 10 µM, 100% = cells with rucaparib alone) 119% and 112% | viability ([17]; at 0.313 µM, OCI-C5x cells, without rucaparib) 134% and 112% | viability ([17]; at 0.313 µM, OCI-P5x cells, without rucaparib) 115% and 118% | viability ([17]; at 1.25 µM, OCI-C5x cells, without rucaparib) 126% | viability ([17]; at 1.25 µM, OCI-P5x cells, without rucaparib) 108% and 114% | viability ([17]; at 5 µM, OCI-C5x cells, without rucaparib) 134% and 128% | viability ([17]; at 5 µM, OCI-P5x cells, without rucaparib) 106% and 118% | z-score [11] -0.555
2.46 (active) and -0.221 (inactive): z-score ([16]; MELAS cybrid survival, CellTiter-Glo 48 h, stronger effect = higher value)
0.803 and 1.5: z-score ([16]; Rieske KO mouse fibroblast survival, CellTiter-Glo 72 h)
96.4% (active) and 103% (inactive): viability ([17]; at 0.0195 µM, OCI-P5x cells, with rucaparib 20 µM, 100% = cells with rucaparib alone)
116% (inactive) and 91.4% (active): viability ([17]; at 1.25 µM, OCI-C5x cells, with rucaparib 10 µM, 100% = cells with rucaparib alone)
102% (inactive) and 98.6% (active): viability ([17]; at 0.000305 µM, OCI-P5x cells, without rucaparib)
100% (inactive) and 93.5% (active): viability ([17]; at 5 µM, OCI-C5x cells, with rucaparib 10 µM, 100% = cells with rucaparib alone)
101% (inactive) and 97.5% (active): viability ([17]; at 1.25 µM, OCI-P5x cells, with rucaparib 20 µM, 100% = cells with rucaparib alone)
3150 and 8630: cell count [10, 21]
101%: viability [12]
1.01 and 1.28: fold change [10, 19]
active: viability decrease [3] 106% | tube area decrease [4] 110% | inhibition of viability [6] 107% | viability decrease (inhibition) [7] 129% | viability decrease (inhibition) [8] 100% | AC50 [13] 18.6 µM | AC50 [14] 14.8 µM | AC50 [15] 11.8 µM | viability ([17]; at 0.000305 µM, OCI-P5x cells, with rucaparib 20 µM, 100% = cells with rucaparib alone) 95.1% and 93.3% | viability ([17]; at 0.00122 µM, OCI-P5x cells, with rucaparib 20 µM, 100% = cells with rucaparib alone) 96.9% and 99.7% | viability ([17]; at 0.00488 µM, OCI-P5x cells, with rucaparib 20 µM, 100% = cells with rucaparib alone) 95.5% and 98.8% | viability ([17]; at 0.313 µM, OCI-P5x cells, with rucaparib 20 µM, 100% = cells with rucaparib alone) 96.8% and 98.2% | viability ([17]; at 5 µM, OCI-P5x cells, with rucaparib 20 µM, 100% = cells with rucaparib alone) 95.6% and 97.1%
